Data taken from ChEMBL document CHEMBL4513146, “CO-ADD screening of Karazin Kharkiv National University (Ukraine) compounds”.
Entries with a potency or affinity are not part of this list.

Assays:
Staphylococcus aureus = settings: Concentration 32 ug.mL-1;; ASSAY_TEST Inhibition of Bacterial Growth; detection method Absorption (OD600); MEDIA CAMHB; plate type 384well; NBS; CORNING #3640; time 18 hr
Escherichia coli = settings: Concentration 32 ug.mL-1;; ASSAY_TEST Inhibition of Bacterial Growth; detection method Absorption (OD600); MEDIA CAMHB; plate type 384well; NBS; CORNING #3640; time 18 hr

SMILES	Inhibition (Staphylococcus aureus) [%]	Inhibition (Escherichia coli) [%]
COc1cccc(NC(=O)Cn2nc3c4cc(-c5ccc(Cl)cc5)nn4ccn3c2=O)c1	4.83	3.44
Cc1ccc(Sc2nccn3c(=O)n(CC(=O)Nc4cccc(Br)c4)nc23)c(C)c1	-7.2	-13.08
CCOc1ccc(-n2ccn3c(SCC(N)=O)nnc3c2=O)cc1	8.32	3.76
Cc1ccc(Oc2nccn3c(=O)n(CC(=O)Nc4ccc(Cl)cc4F)nc23)cc1	5.22	-5.2
CCCCc1ccc(NC(=O)Cn2c(=O)c3nnc(C(C)C)n3c3ccccc32)cc1	13.14	1.92
COc1cccc(NC(=O)Cn2nc3c(N4CCCC4)nccn3c2=O)c1	-2.28	-3.58
CCc1nnc2c(S(=O)(=O)N(Cc3cccc(F)c3)c3ccccc3)cccn12	7.57	-5.76
O=C(CSc1nnc2c(=O)n(-c3ccccc3)ccn12)c1c[nH]c2ccccc12	16.15	-0.51
Cc1ccc(F)cc1NC(=O)CSc1nc2ccccc2n2c(C(C)C)nnc12	9.29	-3.01
O=C(Cn1nc2c(Sc3cccc(F)c3)nccn2c1=O)Nc1cccc(C(F)(F)F)c1	12.33	-0.7
O=C(Cn1nc2c(N3CCOCC3)nccn2c1=O)Nc1ccc(Cl)cc1F	8.72	5.15
CCc1nnc2c(S(=O)(=O)N(Cc3cccc(C)c3)c3ccc(C(C)C)cc3)cccn12	20.56	-0.18
